Consider 63 compounds from PubChem BioAssay AID1376 (SRMLSC, 2008).

About 530 (0.24%) of roughly 220,000 compounds were called active. Cut-off read from the data, not from the text of the source: active = inhibition above about 13%; inconclusive = no clear call, values can overlap the other calls; inactive = below that. Only a selection was taken, and actives are over-represented in it overall. Potency and affinity values are given separately.

For the test, the target named is Bifunctional protein GlmU (Mycobacterium tuberculosis (strain ATCC 25618 / H37Rv)) (UniProt P9WMN3). As to the kind of experiment: inhibition of mycobacterial GlmU enzyme – biochemical, glucosamine-1-phosphate acetyltransferase (AID 1376).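 Note: 0% = complete reaction with vehicle and 100% = reaction without substrate.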 Conditions: M. tuberculosis GlmU acetyltransferase enzyme assay; stronger effect = higher value;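 tested at 30 µM in the primary screen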.
Bifunctional protein GlmU (Mycobacterium tuberculosis (strain ATCC 25618 / H37Rv)), sequence (P9WMN3 whole entry, looked up): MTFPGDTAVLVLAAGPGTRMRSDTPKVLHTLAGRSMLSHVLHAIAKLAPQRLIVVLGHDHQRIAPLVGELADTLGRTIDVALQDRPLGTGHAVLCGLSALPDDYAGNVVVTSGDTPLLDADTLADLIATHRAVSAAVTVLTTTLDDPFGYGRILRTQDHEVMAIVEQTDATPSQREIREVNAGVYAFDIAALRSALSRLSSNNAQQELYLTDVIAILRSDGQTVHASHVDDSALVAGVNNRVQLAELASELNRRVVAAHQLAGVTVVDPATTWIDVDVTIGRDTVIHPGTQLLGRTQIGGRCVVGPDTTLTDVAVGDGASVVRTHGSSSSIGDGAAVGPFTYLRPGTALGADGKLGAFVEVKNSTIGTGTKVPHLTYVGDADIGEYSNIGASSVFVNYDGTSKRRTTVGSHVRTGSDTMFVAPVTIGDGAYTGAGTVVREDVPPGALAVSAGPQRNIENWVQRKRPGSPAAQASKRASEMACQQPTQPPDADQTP
With `CN(c1ccccc1)c1nc(N)c([N+](=O)[O-])c(NCc2ccccc2)n1`, the inhibition is -0.66% (inactive).
Consider `Cc1cc(C)c(NC2=NS(=O)(=O)c3ccccc32)c(C)c1`, for which the inhibition was 0.24% (inactive).
With `O=[N+]([O-])c1cccc(-c2csc(CS(=O)(=O)Cc3ccco3)n2)c1`, the inhibition is 1.82% (inactive).
As for `C=CCn1c(=O)c2ccccc2n2c(SCC(N)=O)nnc12`, the figure is -2.87% (inactive); as for `O=C(Nc1ccccc1)c1ccc2nsnc2c1`, 19.3% (active).
Consider `O=C/C(=C\Nc1ccccn1)c1nc2cc(Cl)ccc2o1`, for which the inhibition is -1.58% (inactive).
For `O=C(O)/C=C/c1ccc([N+](=O)[O-])o1`, the inhibition is -1.44% (inactive).
`COc1cccc(C2Nc3c(F)cc(Br)cc3C3C=CCC32)c1OC` (stereo not drawn): the inhibition was 0.44% (inactive).
As for `Cc1cc(NC(=O)C2CCCCC2C(=O)O)no1` (stereo not drawn), the inhibition was -2.61% (inactive).
For the compound `COC(=O)CCSC(=S)N1CCOCC1`, the inhibition is -0.58% (inactive).
`N#Cc1c(-n2cccc2)cccc1-n1cccc1`: the inhibition was 9.31% (inactive).
As for `CCN(C(=O)c1nn(-c2ccc(OC)cc2)c(=O)c2c1c1ccccc1n2C)c1ccc(OC)cc1`, the figure is -3.7% (inactive); as for `CC12CCC(C/C1=N\OC(=O)c1ccc(F)cc1)C2(C)C` (stereo not drawn), 1.74% (inactive).
As for `O=C1CCCC2=C1C1c3ccccc3C(=O)N1c1ccc(C(=O)c3ccccc3)cc1N2` (stereo not drawn), the inhibition is 0.1% (inactive).
For the compound `CCn1c(SCC(=O)c2ccc(Cl)cc2)nnc1-c1cccs1`, the inhibition is -2.46% (inactive).
As for `O=C(O)c1cccc2c1NC(c1cccc([N+](=O)[O-])c1)C1CC(Sc3ccccc3[N+](=O)[O-])C(Cl)C21` (stereo not drawn), the inhibition was 7.9% (inactive).
Regarding `CCOP(=O)(C1=C(O)C(=O)C(C(C)(C)C)=CC1=O)c1ccccc1` (stereo not drawn), the inhibition is 19.3% (active).
In the case of `C=CCOc1ccc(/C(O)=C2/C(=O)C(=O)N(CCCn3ccnc3)C2c2ccco2)cc1` (stereo not drawn), the inhibition was 5.54% (inactive).
`Cc1noc(NS(=O)(=O)c2ccc(N/C=C/C(=O)c3ccc(F)cc3)cc2)c1C`: the inhibition is 3.6% (inactive).
On to `O=c1ccnc2n1COCS2`, for which the inhibition is -2.85% (inactive).
The result for `CC(=O)Nc1ccc(Nc2nc(C)c([N+](=O)[O-])c(Nc3ccc(NC(C)=O)cc3)n2)cc1` reads -3.57% (inactive); that for `O=C(NN1C(=O)/C(=C/C=C/c2ccco2)SC1=S)c1ccncc1`, 10.6% (inactive).
The result for `CS(=O)(=O)N1CCC(C(=O)N2CCN(Cc3ccccc3)CC2)CC1` reads 0.44% (inactive); that for `COC(=O)Cc1ccc(NC(=S)NCCO)cc1`, -2% (inactive).
As for `CCOc1ccccc1NC(=S)N(CCOC)C1CCN(C(C)=O)CC1`, the inhibition was 1.9% (inactive).
Consider `CC1CN(C(=O)c2ccncc2)CC(C)O1` (stereo not drawn), for which the inhibition was 2.56% (inactive).
As for `CCOC(=O)c1cc2sccc2n1CC(=O)C(C)(C)C`, the inhibition is -4.29% (inactive).
For `O=C/C(=C\Nc1ccc(Cl)cn1)c1nc2ccccc2o1`, the inhibition was 0.28% (inactive).
As for `CC(=O)c1ccc2c(c1)C1C(Cl)C(Sc3ccccc3[N+](=O)[O-])CC1C(C(=O)O)N2` (stereo not drawn), the figure is 13.1% (active); as for `O=C(NCc1ccc2c(c1)OCO2)C1CC(c2cccc(Br)c2)=NO1` (stereo not drawn), 5.45% (inactive); as for `CCNC(=O)CCS(=O)(=O)c1ccc2ccccc2c1`, 5.84% (inactive).
With `CCOC(=O)CNC(=O)CSc1nc(N)cc(N)n1`, the inhibition was 1.79% (inactive).
The result for `O=C(CCC(=O)c1cccs1)Nc1nnc(C2CC2)s1` reads 2.51% (inactive); that for `Cc1nnc(SCC(=O)N(C)CC(=O)Nc2ccc(F)cc2)n1Cc1ccccc1`, -4.08% (inactive).
As for `CCOc1ccc(NC(=O)Cn2sc3nc(C)cc(C)c3c2=O)cc1`, the figure is 14.9% (active); as for `O=C(/C=C\c1ccco1)Oc1cccc2cccnc12`, 0.86% (inactive).
Consider `CC(C)NC1=C(Cl)C(=O)c2ccccc2C1=O`, for which the inhibition was 13.7% (active).
As to `Cc1ccc(C(=O)N/N=C\c2ccc(-c3ccc(Cl)c(Cl)c3)o2)cn1`, the inhibition was -1.63% (inactive).
As for `Cc1ccccc1Nc1nc(N)nc(COC(=O)c2ccccc2)n1`, the inhibition was 6.9% (inactive).
Take `Nc1cc2nc3ccccc3nc2cc1N`: the inhibition is 1.38% (inactive).
In the case of `CCOc1ccccc1NC1=C(Cl)C(=O)N(c2ccccc2)C1=O`, the inhibition is 0.96% (inactive).
Take `N#C/C(=C\c1ccc(C(=O)O)cc1)c1nc2sc3c(c2c(=O)[nH]1)CCCC3`: the inhibition was 14.3% (active).
The result for `O=C1NC(=S)S/C1=C\c1coc2ccccc2c1=O` reads 5.72% (inactive); that for `O=C1NC(=O)N(c2ccc(Cl)cc2)C(=O)/C1=C\c1ccc(Sc2nc3ccccc3[nH]2)o1`, 12.5% (inactive).
On to `O=C(Nc1cccc(C(=O)N2CCOCC2)c1)c1cccnc1`, for which the inhibition was 2.11% (inactive).
Take `Cc1ccc(NC(=O)/C(C#N)=C/c2ccc(Sc3nc(C)cc(C)n3)o2)cc1`: the inhibition was 19.7% (active).
The result for `COc1cc(C(=O)Nc2ccncc2)c([N+](=O)[O-])cc1OC` reads 6.59% (inactive); that for `CN1C(=O)NC(=O)/C(=C/c2ccc(C(=O)O)cc2)C1=O`, 2.77% (inactive); that for `c1cncc(-c2nnc3n2CCC3)c1`, -0.26% (inactive).
In the case of `O=[N+]([O-])c1ccc(Cl)c2c1C1C=CCC1C(c1ccccn1)N2` (stereo not drawn), the inhibition is 3.42% (inactive).
On to `Cc1ccc(-n2ncc3c(=O)n(-c4ccc(C)c(C)c4)c(C)nc32)cc1`, for which the inhibition was 48.2% (active).
Regarding `CC1CC(C)(C)NC(=S)N1CCCC(=O)Nc1ccc2c(c1)OCCO2` (stereo not drawn), the inhibition is -3.18% (inactive).
`Cc1ccc(NC(=O)CCC(=O)OC(C(=O)c2ccc(C)c(C)c2)c2ccccc2)c(C)c1` (stereo not drawn): the inhibition is 1.52% (inactive).
The result for `C=CCNC(=O)C1CC1(c1ccccc1)c1ccccc1` (stereo not drawn) reads 4.25% (inactive); that for `NC(=O)CSc1nnc(Cn2cnc3ccccc32)o1`, -3.79% (inactive).
As to `COc1ccc(OCc2cccc(C(=O)O)c2)cc1`, the inhibition was -3.31% (inactive).
In the case of `CCCc1ccc(C(=O)NNC(=O)c2ccc(Br)cc2)cc1`, the inhibition is 1.63% (inactive).
With `C=CCNC(=O)NS(=O)(=O)c1ccc(C)cc1`, the inhibition was 1.33% (inactive).
As for `C#CC[N+]1(CC#Cc2ccccc2)CCOCC1`, the inhibition is -6.07% (inactive).
For the compound `COC(=O)c1ccccc1CCC(C)=O`, the inhibition is -1.25% (inactive).
As for `CCCCOc1ccc(C(=O)N2CC(C)OC(C)C2)cc1` (stereo not drawn), the figure is 6.38% (inactive); as for `O=C(O)CC(C(=O)Nc1ccc(Cl)c(Cl)c1)C1CCCO1` (stereo not drawn), 5.87% (inactive).
On to `CCOc1ccccc1CNc1ccc(O)cc1`, for which the inhibition was 12.9% (active).

The term inhibition denotes the relative decrease from the control value, in per cent.
